Rows were chosen to be rich in hits. Some 3.5% of all compounds tested hit in one or more screens of this group.
Rv3671c protease: Rv3671c serine protease inhibitors, primary screen, biochemical, fluorescence polarization, M. tuberculosis H37Rv | P9WHR9 | inhibition, % at 5.96 µM | actives 0.048% (n = 320,000) | AID 2606, 2010; in the data active means inhibition above about 38%;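 further: extracellular domain of Rv3671c used as enzyme; 0% = enzyme with DMSO and 100% = no enzyme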
Target sequence (P9WHR9 whole entry, looked up, the tested form may be a part): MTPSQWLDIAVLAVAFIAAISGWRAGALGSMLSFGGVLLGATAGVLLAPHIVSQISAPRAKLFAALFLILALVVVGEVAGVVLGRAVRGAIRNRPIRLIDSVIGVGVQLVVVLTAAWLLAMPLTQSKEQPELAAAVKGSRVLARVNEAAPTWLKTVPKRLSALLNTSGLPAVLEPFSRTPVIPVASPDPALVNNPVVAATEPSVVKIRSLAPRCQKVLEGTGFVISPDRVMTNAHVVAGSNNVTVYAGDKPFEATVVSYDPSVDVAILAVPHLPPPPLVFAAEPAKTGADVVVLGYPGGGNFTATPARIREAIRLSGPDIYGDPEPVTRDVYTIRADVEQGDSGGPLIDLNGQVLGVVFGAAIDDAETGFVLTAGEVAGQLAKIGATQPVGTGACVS
FBA Mtb inh: Mtb FBA enzyme inhibitors, primary screen, biochemical, fluorescence, strain H37Rv | purified M. tuberculosis FBA, fluorescence read-out | inhibition, % at 1 µM | actives 2.3% (n = 360,000) | AID 588726, 2011; in the data active means inhibition above about 27%;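 further: 0% = vehicle and 100% = reference inhibitor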
GDH-TPI inh: GDH-TPI coupling enzyme inhibitors, primary screen, artefact control for M. tuberculosis FBA inhibitor project, biochemical, absorbance, full deck | AID 588335, 2011 | inhibition, % at 4.8 µM | actives 1.2% (n = 360,000) | GDH-TPI coupled enzyme counterscreen, NADH absorbance; in the data active means inhibition above about 30%;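 further: 0% = DMSO wells and 100% = wells lacking the enzyme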
UGM FP inh: M. tuberculosis UGM enzyme inhibitors, primary screen, biochemical, fluorescence polarization, single point; purified UGM, fluorescence polarization probe displacement; inhibition, % at 10 µM; actives 0.06% (n = 320,000); in the data active means inhibition above about 10%, passing the limit was not always enough
* = called active by the depositor; . = not tested or not shown; + = active, no number; ! = not confirmed by another sample.

SMILES | Rv3671c protease | FBA Mtb inh | GDH-TPI inh | UGM FP inh
Cc1ccc(S(=O)(=O)N2CCC3(CC2)OCCO3)cc1 | 0 | 0 | 6 | 0
O=C(NCc1ccco1)c1nc2nc(-c3cccs3)cc(C(F)(F)F)n2n1 | 2 | + | 28 | 4
C=CCNc1nnc(Cc2ccc(C(C)C)cc2)c(=O)[nH]1 | 0 | 3 | -10 | 1
COc1cc(/C=N/NC(=S)NCCN2CCOCC2)ccc1O | 10 | 2 | 48* | 1
O=C(Nc1nc2cc3c(cc2s1)OCO3)c1ccco1 | . | 1 | 35* | .
CCc1noc(C)c1C(=O)Nc1cccc2ncccc12 | 4 | 2 | 5 | -1
COc1ccc(CCCN2CCC(CN3CCNC(=O)C3=O)CC2)cc1OC | . | -1 | 1 | .
CCN(CC)c1ccc(/C=N/NC(=O)c2nnn(-c3nonc3N)c2-c2ccc(C)cc2)cc1 | 0 | 24 | 10 | 0
O=C(O)c1ccc(N/N=C/C=C/c2ccccc2)cc1 | 4 | 2 | 33* | 2
O=C(N/N=C/C(Cl)=C/c1ccccc1)c1ccco1 | -7 | -10 | 35* | 1
CC1(C2CC2)NC(=O)N(CC(=O)Nc2ccc(F)cc2F)C1=O (stereo unspecified) | 6 | 0 | 2 | -1
O=C(Cc1cccs1)Nc1ccc(-c2nnc(-c3ccccc3)o2)cc1 | 6 | 2 | 10 | -1
CCOC(=O)C1=C(C)NC(SC(C)=O)=NC1c1ccc(OC(C)=O)c(OC)c1 (stereo unspecified) | -2 | 4 | 36* | 1
Nc1ccc2ccccc2c1[N+](=O)[O-] | . | -10 | 7 | .
Nc1c(C(=O)Nc2ccccc2F)sc2nc(Cc3ccccc3)cc(C(F)(F)F)c12 | 6 | 0 | 9 | 26*
COCCOC(=O)c1c(N)n(Cc2ccc(OC)cc2)c2nc3ccccc3nc12 | 3 | 171* | 12 | 2
CN(C)c1ccc(CNC(=O)CC[C@H]2O[C@@H](n3cnc4c(NC(=O)c5ccccc5)ncnc43)[C@H](O)[C@@H]2O)cc1 | . | 3 | . | .
CC(=O)Nc1ccc(S(=O)(=O)N2CCCN(c3nc(C)cc(C)c3C#N)CC2)cc1 | 4 | 20 | 6 | 3
Cc1occc1-c1nnc(SCC(=O)O)n1-c1ccccc1 | -3 | -1 | 2 | 2
CC1CC(C)CN(C(=O)/C=C/c2ccc(S(=O)(=O)N3CCOCC3)cc2)C1 (stereo unspecified) | 7 | 2 | -3 | -2
CCCn1c(=O)c(C(=O)c2ccccc2)nc2ccccc21 | 1 | -3 | 20 | 4
CCC(=O)Oc1ccc2c(c1)OC1(OC(C)=O)OC(C)CC1=C2C (stereo unspecified) | 11 | + | 21 | -2
COC(=O)c1ccc(NC(=O)COc2ccc(S(=O)(=O)N3CCCCC3)cc2)cc1 | -8 | -1 | 0 | .
CNc1cncc(-c2cc(C)c(O)c(C)c2)n1 | . | 20 | 15 | .
CC(C)(C)OC(=O)N1CCC[C@H]1C(=O)N/N=C/c1ccc2nccnc2c1 | 2 | 0 | 9 | 0
SMILES | Rv3671c protease | FBA Mtb inh | GDH-TPI inh | UGM FP inh
O=C(c1ccc(O)cc1)c1ccc(O)cc1O | -3 | 1 | 35* | 3
CCc1nn2c(N)c(/C=C3\C=Nc4ccccc43)c(=O)nc2s1 | 3 | 3 | 33*! | -1
NC(=O)C1CCN(c2nc(-c3cccc(Cl)c3)cs2)CC1 | 1 | 0 | -16 | -1
COc1ccc(S(=O)(=O)N2CCC3(CC2)CC(=O)c2ccccc2O3)cc1OC | 1 | 5 | 6 | 0
CC1(C)CC(N2CCCC2)=CC(=[N+]2CCCCC2)C1 | -9 | -2 | 29 | 0
CCCCOCCCn1c(-c2ccco2)nc2nc3ccccc3nc21 | 1 | + | 29 | -3
Fc1ccc(C(CCNCc2ccccn2)c2ccc(Cl)cc2)cc1 (stereo unspecified) | 7 | 1 | 15 | 0
CN(CC(=O)Nc1ccccc1Cl)CC(=O)Nc1sc2c(c1C(N)=O)CCC2 | 6 | 1 | -6 | 0
O=C(OCC(=O)N1CCN(C(=O)c2ccco2)CC1)c1ccccc1NCCO | -3 | 124* | 8 | -2
COc1ccc(C(=O)N(CN2CCCC2=O)c2nccs2)cc1OC | -2 | -3 | 46* | 1
CN(C)/C=C/c1onc(-c2ccccc2Cl)c1C#N | -9 | -2 | 43* | 1

Screening data from PubChem BioAssay.
